A selection: hits, their analogues and other compounds. The true share with any hit is near 7.8%.
HCV inh – qHTS Assay for Inhibitors of Hepatitis C Virus (HCV). Huh7.5.1 HCVcc-Cre infection, luciferase reporter, 44 h. Potency, µM (titrated, usually from 41.8 µM), for inactives: top-dose activity change, negative = inhibition, hits mostly inhibitors. 340,000 tested, 3.4% active; active = well fitted inhibition curve with a large enough effect; inconclusive = small, poorly fitted or top-dose-only effect, or another doubt; inactive = no such curve, though single readings can be large or run the other way; note: potency is the fitted concentration of half-maximal effect
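Compounds are dispensed onto cells plated 4 h earlier at 1,000 per well, with HCVcc-Cre virus (about 0.5 moi) added next. Following 44 h of culture, luminescent signal is measured for 15 sec after 15 min with substrate at room temperature.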
MARV entry inh – qHTS for inhibitors of binding or entry into cells for Marburg Virus; AID 540276, 2011; 300,000 tested, 1.8% active; Marburg virus pseudotyped entry inhibition, cell reporter; Potency, µM (titrated, usually from 37.8 µM), without a hit: top-dose activity change, negative = inhibition, hits mostly inhibitors; calls by dose curve; tested in HEK293 cells; note: potency is the fitted concentration of half-maximal effect
HCMV inh – qHTS Assay for inhibitors of the human cytomegalovirus (HCMV). HFF cells, HCMV-luciferase reporter, 72 h; hits give low values. activity change, negative = inhibition, % at 57.5 µM. 410,000 tested, 4.5% active. AID 1259415, 2018; in the data active = activity change below about -60%; inconclusive = no clear call, values can overlap the other calls; inactive = above about -39%
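Luciferase read-out from HCMV-luciferase-infected HFFs (MOI 1 PFU/cell) 72 h post infection at 37C; compounds added after 16 h cell attachment; activity normalized between buffer-only basal and Salinomycin (10uM) inhibitor controls.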
Vaccinia Venus – qHTS for Stage-Specific Inhibitors of Vaccinia Orthopoxvirus: Venus Reporter Primary qHTS; Vaccinia virus Venus reporter expression, fluorescence; Potency, µM (doses to about 36.5 µM), for inactives: top-dose activity change, negative = inhibition, actives largely listed as inhibitors; 330,000 tested, 0.46% active; AID 720580, 2013; calls by dose curve; tested in A549 cells; note: potency is the fitted concentration of half-maximal effect; nearly all actives have a fitted effect of over 30% in size
VACV mCherry inh – qHTS for Stage-Specific Inhibitors of Vaccinia Orthopoxvirus: mCherry Reporter Primary qHTS; Vaccinia virus mCherry reporter infection, fluorescence; Potency, µM (highest dose often 36.5 µM), for inactives: at the top dose activity change, negative = inhibition, most hits filed as inhibitors; 310,000 tested, 0.63% active; AID 720579, 2013; calls by dose curve; tested in A549 cells; note: potency is the fitted concentration of half-maximal effect; nearly all actives have a fitted effect of over 35% in size
Lassa entry inh – qHTS for Inhibitors of binding or entry into cells for Lassa Virus | AID 540256, 2011 | Potency, µM (highest dose often 37.9 µM), for the others: top-dose activity change, negative = inhibition, actives largely listed as inhibitors | Lassa virus pseudotype entry inhibition, cell reporter | 300,000 tested, 1.2% active; calls by dose curve; tested in HEK293 cells; note: potency is the fitted concentration of half-maximal effect; nearly all actives have a fitted effect of over 50% in size
* hit, by the source's call; i = inactive; ? = inconclusive; · = no result given; [ ] = dose if it differs, or a comment. % is set by controls: 0 for no effect and ±100 for the full control effect.

SMILES	HCV inh	MARV entry inh	HCMV inh	Vaccinia Venus	VACV mCherry inh	Lassa entry inh
Cc1ccc(S(=O)(=O)N2C[C@@H]3CCCC[C@@H]3[C@@H](C)[C@H]2c2cn(Cc3ccccc3)c3ccccc23)cc1	?	·	-97*	?	-25%	·
CCOC(=O)N1CCC(n2c(SCC(=O)N3CCCC3)nc3ccccc3c2=O)CC1	?	-19%	-22	·	·	?
COc1cc(OC)c2cc(C(=O)N/N=C/c3cccc(OC)c3O)[nH]c2c1	8.9µM*	4.5µM*	-104*	-26%	11µM*	?
COc1cc2c(cc1OC)C(COc1ccc3c(C)cc(=O)oc3c1)N(C(=O)c1ccccc1C)CC2 (stereo not given)	·	?	10	-7%	-1%	-16%[46.1 µM]
O=C(Nc1cccc(-c2nc3ncccc3o2)c1)c1sc2ccccc2c1Cl	?	?	6	·	·	?
NS(=O)(=O)c1ccc(CCNc2nn3c(-c4ccc(F)c(Cl)c4)cnc3s2)cc1	·	·	-75*	-21%	10%	·
COc1ccccc1CC(=O)N1CCN(c2ccc([N+](=O)[O-])cc2)CC1	6.3µM*	·	?	·	·	·
Cc1ccccc1CN1CCC(CNc2ncnc3onc(-c4ccc(Cl)cc4)c23)CC1	·	·	3	2%	-8%	0%[46.1 µM]
COC(=O)c1cc2oc3ccccc3c2n1CC(=O)Nc1ccc(OC)c(OC)c1OC	·	?	-28	-7%	-17%	·
CC1Cc2cc(S(=O)(=O)NCc3ccccc3)ccc2N1C(=O)C1CC1 (stereo not given)	?	·	-10	·	·	·
CC(=O)C(Sc1ccc2nnc(-c3ccncc3)n2n1)C(C)=O	-3%	·	-62*	-11%	5%	·
Cc1cccc(N(Cc2cc(=O)[nH]c3ccccc23)C(=O)CCl)c1	?	·	-96*	13µM*	?	·
CCO[C@H]1OC(C(=O)N2CCN(C)CC2)=C[C@@H](C)[C@@H]1CCCO	1%	·	-97*	-5%	-2%	·
Cc1cc(C)n2c(Nc3ccccc3C)c(-c3cccs3)nc2n1	·	13%[46.1 µM]	-4	-10%	i	2%[46.1 µM]
Cc1cc(C)nc(-n2nc(C)cc2Nc2ccccc2)n1	10µM*	?	-66*	?	·	-27%
CCC1C(=O)NCCN1Cc1ccc2c(c1)CN(Cc1cc(OC)c3c(c1)OCO3)CCO2 (stereo not given)	·	·	·	-19%	-16%	·
O=C(c1cc2ccccc2oc1=O)N1CCN(c2ccc(F)cc2)CC1	·	13%[46.1 µM]	-4	10%	-5%	?
CSCC[C@H](NC(=O)c1ccc(Cl)c([N+](=O)[O-])c1)c1nc2ccccc2[nH]1	-8%	10µM*	23	-8%	-18%	-29%
N#Cc1ccccc1N/C=C/C(=O)c1ccc(Cl)cc1	?	?	82	?	-4%	13µM*
Cc1ccc(NC(=O)Cc2csc(C)n2)c(C)c1	·	28%[46.1 µM]	-4	-3%	3%	19%[46.1 µM]
Cc1cccc(N2CCN(CCCNc3ncnc4onc(-c5ccc(Cl)cc5)c34)CC2C)c1 (stereo not given)	·	·	-2	-8%	-2%	0%[46.1 µM]
CCOc1ccc(-c2cc(C(=O)NC(C)c3ccccc3)c3ccccc3n2)cc1 (stereo not given)	·	·	-11	-12%	-19%	-2%[46.1 µM]
CC(C)c1nnc(NC(=O)c2nc(S(=O)(=O)Cc3ccccc3F)ncc2Cl)s1	?	·	-111*	·	·	·
O=C(CCc1ccccc1)N(Cc1cccnc1)c1nc2ccc(F)cc2s1	·	·	80	-11%	-15%	-12%[46.1 µM]
COc1ccc(-c2c3c(nc4sc(C(=O)Nc5cc(C)on5)c(N)c24)CCC3)cc1	?	-28%	?	-5%	-15%	?
SMILES	HCV inh	MARV entry inh	HCMV inh	Vaccinia Venus	VACV mCherry inh	Lassa entry inh
COc1ccc(Nc2nc(OC)nc(N3CCOCC3)n2)cc1	0%	·	-38	·	·	·
CCc1cccc(NS(=O)(=O)c2ccc3c(c2)CC(C)N3C(=O)C2CC2)c1 (stereo not given)	·	·	-80*	?	?	-24%[46.1 µM]
C[C@H](c1ccccc1)N1C[C@@H](COCc2ccccc2)Oc2cccc(N3CCCCC3)c2S1(=O)=O	·	·	-93*	·	·	·
O=C1NC(=O)C(=Cc2ccccc2[N+](=O)[O-])C(=O)N1	32%	1%	-3	3%	0%	8%
CCc1ccccc1NC(=O)[C@H](Cc1ccccc1)N1Cc2ccccc2C1=O	·	-14%[46.1 µM]	-23	1%	-12%	-20%[46.1 µM]
CC(C)c1ccc(NC(=O)c2ccc3c(c2)CCCN3S(C)(=O)=O)cc1	·	?	-74*	?	?	-24%[46.1 µM]
CC(C)(C)c1ccc(-n2ncc3c2CCCC3NC(=O)CCn2cncn2)cc1 (stereo not given)	1%	-13%	-68*	-23%	-24%	7%
O=C(Nc1ccncc1)C1CC(=O)N(c2ccccc2)C1 (stereo not given)	23%	2%[46.1 µM]	0	-6%	i	2%
Cc1[nH]n(-c2ccccc2)c(=O)c1C(=O)c1cccc(F)c1	?	10µM*	-36	·	·	?
O=C(c1ccc2c(c1)N(Cc1ccc(Cl)cc1)C(=O)c1ccccc1S2(=O)=O)N1CCN(Cc2ccccc2)CC1	·	?	8	-21%	-14%	?
COc1ccc(OC)c(CCNC(=O)c2cc3c(-c4ccccc4F)nn(C)c3s2)c1	·	?	-90*	?	?	?
O=C(N/N=C/c1cc(Cl)cc(Cl)c1O)c1ccncc1	?	·	-19	·	·	·
CS(=O)(=O)N1CCN=C1SCc1ccc([N+](=O)[O-])cc1	7%	?	-65*	4%	i	3%
O=C(NCCc1ccc(Cl)cc1)C1CCN(C(=O)c2sccc2-n2cccc2)CC1	8.9µM*	?	-8	-27%	-21%	-23%
O=C(CC1(CC2=NS(=O)(=O)c3ccccc3N2)CCCC1)NCCc1ccccc1	?	·	-68*	-21%	i	·
C=C(C)CNC(=S)N/N=C(\C)c1ccc(OC)cc1	?	?	-70*	-23%	?	?
CC(=O)N1c2ccc(S(=O)(=O)N3CCCC(C(=O)Nc4ccc(F)cc4)C3)cc2CC1C (stereo not given)	?	·	-68*	?	-23%	·
O=C(Nc1cc(-c2nc3cc(Cl)ccc3o2)ccc1Cl)c1cccc2ccccc12	·	8%[46.1 µM]	82	6%	-5%	8%[46.1 µM]
CCOc1ccc(CNC(=O)C2CCN(S(=O)(=O)c3ccc4c(ccn4C)c3)CC2)cc1	·	·	-3	-11%	-16%	-5%[46.1 µM]

Screening data from PubChem BioAssay.
